Test results taken from PubChem BioAssay AID898 (University of Pittsburgh Molecular Library Screening Center, 2007).
Hit rate of the full screen: of about 140,000 compounds, about 220 (0.16%) were called active. The entries come from a sample that favours actives as a whole. Values without a mark were called inactive. No stated cut-off is given here; in the data, active means inhibition above about 50%; inactive means the rest.

system: YopH tyrosine phosphatase [Yersinia enterocolitica]; assay: inhibition of Yersinia YopH phosphatase – biochemical, fluorescence Ex485/Em525, primary screen (AID 898); details: hits give high values, concentration not given here

Going from CC(C)Cc1nn2c(=O)cc(O)nc2s1 to CCn1c(C(C)NC(=O)c2ccc(C)cc2)n[nH]c1=S (stereo unspecified), the inhibition falls from -35.6% to -41.3%.

First: COc1ccc(OCC(=O)Nc2cc(C)c(Cl)cc2OC)c([N+](=O)[O-])c1
Second: CCN(CC)S(=O)(=O)c1ccc(C)c(NC(=O)COc2ccc(Br)cc2Cl)c1
The inhibition of the first is lower: -16.9% for the first, -2.1% for the second.

Compared with CC(=O)NC1C(OCc2ccccc2)OC(COC(C)=O)C(OC(C)=O)C1OC(C)=O (stereo unspecified), CCOC(=O)/C=C/C(=O)OCC(=O)NC(c1ccccc1)c1ccccc1 is lower in inhibition: -23.9% for the first, -29% for the second.

First: S=C(NCCc1ccccc1)NCC1CCCO1 (stereo unspecified)
Second: CN(CC(=O)NCCc1ccccc1)S(=O)(=O)c1cnc[nH]1
The inhibition of the first is lower: -37.5% for the first, -21% for the second.

First: CCS(=O)(=O)Nc1cccc(-c2cc(-c3ccccc3)c3cc(C)ccc3n2)c1
Second: CCCN1C(=O)C(Cc2nc3ccccc3c(=O)n2-c2ccccc2)c2cc(C)ccc21 (stereo unspecified)
The inhibition of the first is higher: -8.31% for the first, -10.9% for the second.

Compared with CCc1ccc(C(=O)OCC(=O)Nc2cccc(S(=O)(=O)NC3=NCCCCC3)c2)cc1, CC(=O)Nc1ccc(C(=O)OCC(=O)Nc2ccc([N+](=O)[O-])cc2C(F)(F)F)cc1 is higher in inhibition: -20.5% for the first, -15.8% for the second.

Going from Cc1cc([N+](=O)[O-])ccc1NC(=O)C1CCCO1 (stereo unspecified) to C[n+]1ccccc1C1CCCC/C1=N\Nc1ccc([N+](=O)[O-])cc1[N+](=O)[O-] (stereo unspecified), the inhibition rises from -25.6% to 3.63%.

Compared with Cc1cc([N+](=O)[O-])nn1CC(=O)Nc1ccc(Cc2ccncc2)cc1, CCCc1nc(SCC(=O)Nc2ccc(S(=O)(=O)N(C)C)cc2)c2ccccc2n1 is higher in inhibition: -27.8% for the first, -25.4% for the second.

First: O=C(Nc1ccccc1Cc1ccccc1)c1ccc2c(c1)SC1=NS(=O)(=O)CCN12
Second: C/C(=N\NC(=O)CSc1nc2ccccc2c(=O)n1-c1ccccc1C)c1cccs1
The inhibition of the first is lower: -31.8% for the first, -17% for the second.

First: CCOC(=O)CN1C(=O)N[C@@H](c2ccc(Br)cc2)C(C(C)=O)=C1C
Second: CCOC(=O)C1=C(c2ccc(OC)cc2)C(=O)c2ccccc2C1=O
The inhibition of the first is lower: -19.8% for the first, 16.7% for the second.

First: CC(=O)c1ccc(N2CCN(C(=O)c3ccc4nc[nH]c4c3)CC2)cc1
Second: CN1CCN(c2ccc(NC(=O)c3ccc4c(c3)[nH]c(=O)n4Cc3ccc(F)cc3)cc2)CC1
The inhibition of the first is higher: -23.5% for the first, -24.8% for the second.

Compared with COc1ccc2oc(-c3cccc(NC(=O)CSc4ccc(Cl)cc4)c3)nc2c1, Cc1ccc(-n2c(SCC(=O)Nc3ncc(Cl)cc3Cl)nc3ccccc32)cc1 is higher in inhibition: -28.2% for the first, 8.79% for the second.

Going from COc1ccc(N2C(=O)C(CC(=O)Nc3ccc(F)cc3)N(CCc3cccs3)C2=O)cc1 (stereo unspecified) to Cc1ccc(N(Cc2cc3ccccc3[nH]c2=O)C(=O)c2cccs2)cc1, the inhibition falls from -4.8% to -10.8%.

Compared with Cc1ccc(CCCOC(=O)C[N+]2(C)CCCC2)cc1, CCCCOC(=O)c1ccc(NC(c2ccc(C)cc2)P(=O)(OC)OC)cc1 (stereo unspecified) is higher in inhibition: -21.4% for the first, -6.33% for the second.

Going from CCC(=O)Nc1c(C)n[nH]c1C to CC(=O)c1c(C)[nH]c(C(=O)OCC(=O)Nc2sc3c(c2C#N)CCCC3)c1C, the inhibition rises from -26.6% to -24.9%.

Compared with CCOC(=O)c1cccnc1NC(=O)c1ccncc1, CCOC(=O)c1csc(NC(=O)Nc2cccc(OC)c2)n1 is lower in inhibition: -10.3% for the first, -29.1% for the second.

Compared with COc1cccc2c1CCC(NC(C)=O)C2=O (stereo unspecified), COc1cc(C(=S)NC2CCCCC2)ccc1O is lower in inhibition: -4.91% for the first, -30.2% for the second.

First: COc1ccc(CNC(=O)CCCn2nc(C)c([N+](=O)[O-])c2C)cc1
Second: COc1ccc(C/C(C)=N/NC(=O)c2cc(C)oc2C)cc1
The inhibition of the first is lower: -22.1% for the first, -13.9% for the second.

Compared with COc1ccc(/C=C/C(=O)NC(=S)NN2CCCCC2c2cccnc2)cc1 (stereo unspecified), O=[N+]([O-])c1ccc(N2CCNCC2)cc1NCc1cccnc1 is lower in inhibition: -20.6% for the first, -24.3% for the second.

Compared with Cc1ccc(C(=O)COC(=O)CCCC(=O)NC2CCCCC2)cc1[N+](=O)[O-], CCc1cccc(CC)c1NC(=O)COc1ccccc1C(=O)c1cc(C#N)c(=O)n(C2CCCCC2)c1 is higher in inhibition: -26.3% for the first, -24.5% for the second.

Compared with CCNC(=S)N1CCC(c2nc3cc(C)c(C)cc3[nH]2)CC1, CCOc1ccccc1N1CCN(C(=S)Nc2ccc(S(N)(=O)=O)cc2)CC1 is higher in inhibition: -17.7% for the first, -2.91% for the second.

First: O=S(=O)(ON(c1ccccc1)S(=O)(=O)c1ccccc1)c1ccccc1
Second: O=C(NC(CC(=O)N1CCN(c2ccccc2)CC1)c1ccccc1)c1ccccc1Cl (stereo unspecified)
The inhibition of the first is lower: -36.9% for the first, -12% for the second.

Going from CCOc1cccc2c1OC1(CCCCC1)N1N=C(c3cccnc3)CC21 (stereo unspecified) to O=C(NC1CCCCCC1)c1cccnc1Sc1ccc(Cl)cc1, the inhibition rises from -19.2% to -17.2%.

Compared with CC1(c2ccccc2)CC(C)(C)N(C(=O)c2cc([N+](=O)[O-])cc([N+](=O)[O-])c2)c2ccccc21 (stereo unspecified), COc1ccccc1N1N=C(c2cccs2)CC1c1ccccc1 (stereo unspecified) is higher in inhibition: -29.6% for the first, -12.8% for the second.

Going from CC1CCN(C2=NC(=O)/C(=C/c3cn[nH]c3-c3ccccc3)S2)CC1 to Brc1ccc(C2CC(c3ccccc3)=Nc3ccccc3N2)cc1 (stereo unspecified), the inhibition rises from -21.6% to -11.5%.

First: Cc1cc(C)c(C2C3=C(Nc4c2c(C)nn4-c2ccccn2)c2ccccc2C3=O)c(C)c1 (stereo unspecified)
Second: Cc1ccccc1-n1nc(C)c2c1N=C1C(Cl)=CC(Cl)=CN1C2c1ccc(C(=O)O)cc1 (stereo unspecified)
The inhibition of the first is higher: -0.15% for the first, -22.9% for the second.

Going from CCOC(=O)c1c(C)[nH]c(=S)c(C#N)c1-c1ccccc1 to CCCC(NC(=O)c1ccco1)c1nc2ccccc2[nH]1 (stereo unspecified), the inhibition rises from -37.4% to -24.8%.

Compared with COc1ccc2c(CC(=O)OCC(=O)Nc3ccccc3[N+](=O)[O-])coc2c1, Cc1ccc2c(CC(=O)NCc3cccs3)coc2c1 is lower in inhibition: -29.4% for the first, -29.9% for the second.

Compared with Cc1ccc(C(=O)Oc2coc(CSc3nnc(NC(=O)c4cccs4)s3)cc2=O)cc1C, O=C(CSc1nnc(SCc2ccc(Cl)cc2)s1)N/N=C/c1ccccc1Cl is lower in inhibition: 0.04% for the first, -26.2% for the second.

First: NC1=NC(=O)S/C1=C\c1ccc(O)cc1
Second: Cc1nonc1C(=O)N/N=C/c1ccc(O)cc1
The inhibition of the first is lower: -36.5% for the first, -21.7% for the second.

Going from CC(C)(C)C(=O)NC(NC(=S)Nc1ccc(S(N)(=O)=O)cc1)C(Cl)(Cl)Cl (stereo unspecified) to COC(C(=O)Nc1ccc(C(C)=O)cc1)c1ccccc1 (stereo unspecified), the inhibition falls from -18.5% to -28.2%.

First: Cc1ccc(C(=O)N(CN2CCCC2=O)c2ccc(F)cc2)cc1
Second: O=C(/C=C/NCc1ccc(F)cc1)c1ccccc1
The inhibition of the first is lower: -41.7% for the first, -30.4% for the second.

First: COCCCN(C(=S)Nc1c(C)cc(C)cc1C)C(C)c1ccncc1 (stereo unspecified)
Second: COCCNC(=O)c1ccccc1NS(=O)(=O)c1ccc(C)c([N+](=O)[O-])c1
The inhibition of the first is lower: -22.6% for the first, -4.7% for the second.

First: C/C(=N/NC(=S)Nc1ccccc1)c1ccc2c(c1)OCO2
Second: Cc1c(NC(=S)Nc2ccccc2)c(=O)n(-c2ccccc2)n1C
The inhibition of the first is higher: -22.5% for the first, -29.6% for the second.

Going from COc1ccc(OCCNS(=O)(=O)Cc2ccccc2)cc1 to C=CCNCCCCOc1ccccc1, the inhibition rises from -30.4% to -29.1%.

Going from Cc1ccc(-c2cc(C(=O)N/N=C/C=C/c3ccccc3)n[nH]2)o1 to Cc1ccc(O)c(-c2cc(C(=O)Nc3c(C)n(C)n(-c4ccccc4)c3=O)[nH]n2)c1, the inhibition falls from -23% to -27%.

Compared with O=C(COC(=O)c1cc2c(s1)CCCC2)NCc1ccccc1Cl, CCCCc1cc2c(s1)CCCC/C2=N/O is higher in inhibition: -45.2% for the first, -2.52% for the second.

Compared with CCCN1CNC(=S)N(CCc2ccccc2)C1, O=C(CN1CCN(c2ccccn2)CC1)N1CCc2ccccc21 is higher in inhibition: -20.8% for the first, -10% for the second.

Going from N#Cc1c(-c2ccc(F)cc2)cc(C2CC2)nc1SCC(=O)c1cccs1 to N#C/C(=C(/O)Cc1cccc2ccccc12)c1nc2ccccc2s1, the inhibition rises from -21.7% to -11%.

Going from O=C(CSc1nc2ccccc2[nH]1)Nc1nc(-c2ccccc2)c(-c2ccccc2)o1 to COC(=O)c1nc2ccccc2s1, the inhibition rises from -23.6% to -16.5%.

Going from COc1ccc(Br)cc1CN(C)CC(=O)Nc1cc(Cl)cc(Cl)c1 to CCN(CC)CCn1c(/N=C/c2cc(Br)ccc2O)nc2ccccc21, the inhibition falls from -5.01% to -20.7%.

First: CCCCNC(=O)CCn1c(=O)c2ccccc2n(Cc2cc(C)ccc2C)c1=O
Second: COC(=O)C1=NNC2(c3ccc(C)cc3)C(=O)N(c3cccc(C)c3C)C(=O)C12 (stereo unspecified)
The inhibition of the first is lower: -41.6% for the first, -28.4% for the second.

First: Nc1nnc(SCC(=O)OCc2ccc(Cl)c(Cl)c2)s1
Second: NC1=NN(c2cccc(C(=O)O)c2)C(=O)C1
The inhibition of the first is lower: -17.1% for the first, -7.9% for the second.

First: CN(C)CCNC(=O)Cc1ccc([N+](=O)[O-])cc1
Second: C=CCNC(=O)/C=C/c1ccc(C(C)C)cc1
The inhibition of the first is lower: -24.9% for the first, -23.5% for the second.

Going from CC(=O)Nc1ccc(S(=O)(=O)N2CCN(c3ccc([N+](=O)[O-])c(NCCN4CCOCC4)c3)CC2)cc1 to CC1(C)C2CC=C(/C=N/NC(=O)c3ccc(Cl)cc3)C1C2 (stereo unspecified), the inhibition falls from -27.6% to -29.6%.

For COc1cccc(NC(=S)NCc2ccco2)c1, the inhibition was -28.3%.

In the case of O=C(OCC1O[C@@H](OC(=O)c2cc(O)c(O)c(O)c2)[C@@H](OC(=O)c2cc(O)c(O)c(O)c2)[C@@H](OC(=O)c2cc(O)c(O)c(O)c2)[C@@H]1OC(=O)c1cc(O)c(O)c(O)c1)c1cc(O)c(O)c(O)c1 (stereo partly specified), the inhibition is reported as 71.9% (active).
In the case of Cc1coc2c(O)cc3c(c12)OC1(N2CCCCC2)C(=O)NCCCC31 (stereo unspecified), the inhibition is reported as 73% (active).
In the case of CCOC(=O)c1c(C)[nH]c2c1-c1ccccc1C(=O)C2=O, the inhibition is reported as 78.7% (active).
In the case of CCN1CCC2(CC1)N=C(c1ccc(F)cc1)C(=S)N2C(=O)c1ccc(C)cc1, the inhibition is reported as 77.9% (active).
With CC1=CC(=C(C#N)c2nc3ccccc3s2)C=C(C)N1c1ccc(F)cc1F the inhibition was 79.4% (active).
